Test results as given in ChEMBL document CHEMBL2218924, “A broad activity screen in support of a chemogenomic map for kinase signalling research and drug discovery” (Biochem J, 2013).

Tests used:
[1] = biological target: Serine/threonine-protein kinase PAK 4 (Homo sapiens) (UniProt O96013); conditions: at 1 µM
[2] = biological target: Serine/threonine-protein kinase PAK 4 (Homo sapiens) (UniProt O96013); conditions: at 10 µM
[3] = biological target: Serine/threonine-protein kinase PAK 5 (Homo sapiens) (UniProt Q9P286); conditions: at 1 µM
Serine/threonine-protein kinase PAK 5 (Homo sapiens), sequence (Q9P286 whole entry, looked up): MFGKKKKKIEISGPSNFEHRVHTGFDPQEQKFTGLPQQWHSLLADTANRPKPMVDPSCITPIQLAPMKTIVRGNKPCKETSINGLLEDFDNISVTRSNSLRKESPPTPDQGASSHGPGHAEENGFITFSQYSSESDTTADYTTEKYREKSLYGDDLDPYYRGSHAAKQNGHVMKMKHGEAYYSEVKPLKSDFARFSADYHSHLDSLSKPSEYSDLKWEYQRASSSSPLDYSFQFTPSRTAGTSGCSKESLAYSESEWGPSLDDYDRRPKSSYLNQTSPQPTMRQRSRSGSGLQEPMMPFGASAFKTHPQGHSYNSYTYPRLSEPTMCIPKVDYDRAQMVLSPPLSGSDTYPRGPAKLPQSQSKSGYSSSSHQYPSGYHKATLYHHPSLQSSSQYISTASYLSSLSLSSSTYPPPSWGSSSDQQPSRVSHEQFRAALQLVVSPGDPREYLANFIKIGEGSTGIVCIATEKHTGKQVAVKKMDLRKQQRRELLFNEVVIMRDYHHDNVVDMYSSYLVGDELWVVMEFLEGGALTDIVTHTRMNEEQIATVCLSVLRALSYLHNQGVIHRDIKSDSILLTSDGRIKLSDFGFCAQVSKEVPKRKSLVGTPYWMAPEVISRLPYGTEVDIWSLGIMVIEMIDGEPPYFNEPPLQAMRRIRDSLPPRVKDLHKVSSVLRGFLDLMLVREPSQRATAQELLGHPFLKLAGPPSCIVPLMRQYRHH

[4] = biological target: Serine/threonine-protein kinase PAK 5 (Homo sapiens) (UniProt Q9P286); conditions: at 10 µM
[5] = biological target: Serine/threonine-protein kinase PAK 6 (Homo sapiens) (UniProt Q9NQU5); conditions: at 1 µM
Serine/threonine-protein kinase PAK 6 (Homo sapiens), sequence (Q9NQU5 whole entry, looked up, the tested form may be a part): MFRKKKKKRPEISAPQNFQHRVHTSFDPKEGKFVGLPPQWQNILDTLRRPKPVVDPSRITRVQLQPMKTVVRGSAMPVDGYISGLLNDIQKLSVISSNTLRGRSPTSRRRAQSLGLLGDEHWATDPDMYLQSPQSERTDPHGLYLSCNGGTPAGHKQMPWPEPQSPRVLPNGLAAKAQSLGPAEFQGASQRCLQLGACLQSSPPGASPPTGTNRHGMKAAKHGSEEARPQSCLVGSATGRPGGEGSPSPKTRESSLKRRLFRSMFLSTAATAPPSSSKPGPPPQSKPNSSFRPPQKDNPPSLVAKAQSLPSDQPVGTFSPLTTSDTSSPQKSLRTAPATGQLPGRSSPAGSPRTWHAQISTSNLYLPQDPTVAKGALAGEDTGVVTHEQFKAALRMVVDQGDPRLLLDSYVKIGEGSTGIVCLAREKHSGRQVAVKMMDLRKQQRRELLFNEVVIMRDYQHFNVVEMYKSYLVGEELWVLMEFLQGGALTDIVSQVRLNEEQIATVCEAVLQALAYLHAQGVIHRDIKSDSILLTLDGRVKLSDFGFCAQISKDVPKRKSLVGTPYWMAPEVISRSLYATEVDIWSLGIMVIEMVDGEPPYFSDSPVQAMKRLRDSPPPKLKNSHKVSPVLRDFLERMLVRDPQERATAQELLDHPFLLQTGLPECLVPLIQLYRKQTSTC

[6] = biological target: Serine/threonine-protein kinase PAK 6 (Homo sapiens) (UniProt Q9NQU5); conditions: at 10 µM
[7] = biological target: PAS domain-containing serine/threonine-protein kinase (Homo sapiens) (UniProt Q96RG2); conditions: at 10 µM
PAS domain-containing serine/threonine-protein kinase (Homo sapiens), sequence (Q96RG2 whole entry, the tested form may be a part): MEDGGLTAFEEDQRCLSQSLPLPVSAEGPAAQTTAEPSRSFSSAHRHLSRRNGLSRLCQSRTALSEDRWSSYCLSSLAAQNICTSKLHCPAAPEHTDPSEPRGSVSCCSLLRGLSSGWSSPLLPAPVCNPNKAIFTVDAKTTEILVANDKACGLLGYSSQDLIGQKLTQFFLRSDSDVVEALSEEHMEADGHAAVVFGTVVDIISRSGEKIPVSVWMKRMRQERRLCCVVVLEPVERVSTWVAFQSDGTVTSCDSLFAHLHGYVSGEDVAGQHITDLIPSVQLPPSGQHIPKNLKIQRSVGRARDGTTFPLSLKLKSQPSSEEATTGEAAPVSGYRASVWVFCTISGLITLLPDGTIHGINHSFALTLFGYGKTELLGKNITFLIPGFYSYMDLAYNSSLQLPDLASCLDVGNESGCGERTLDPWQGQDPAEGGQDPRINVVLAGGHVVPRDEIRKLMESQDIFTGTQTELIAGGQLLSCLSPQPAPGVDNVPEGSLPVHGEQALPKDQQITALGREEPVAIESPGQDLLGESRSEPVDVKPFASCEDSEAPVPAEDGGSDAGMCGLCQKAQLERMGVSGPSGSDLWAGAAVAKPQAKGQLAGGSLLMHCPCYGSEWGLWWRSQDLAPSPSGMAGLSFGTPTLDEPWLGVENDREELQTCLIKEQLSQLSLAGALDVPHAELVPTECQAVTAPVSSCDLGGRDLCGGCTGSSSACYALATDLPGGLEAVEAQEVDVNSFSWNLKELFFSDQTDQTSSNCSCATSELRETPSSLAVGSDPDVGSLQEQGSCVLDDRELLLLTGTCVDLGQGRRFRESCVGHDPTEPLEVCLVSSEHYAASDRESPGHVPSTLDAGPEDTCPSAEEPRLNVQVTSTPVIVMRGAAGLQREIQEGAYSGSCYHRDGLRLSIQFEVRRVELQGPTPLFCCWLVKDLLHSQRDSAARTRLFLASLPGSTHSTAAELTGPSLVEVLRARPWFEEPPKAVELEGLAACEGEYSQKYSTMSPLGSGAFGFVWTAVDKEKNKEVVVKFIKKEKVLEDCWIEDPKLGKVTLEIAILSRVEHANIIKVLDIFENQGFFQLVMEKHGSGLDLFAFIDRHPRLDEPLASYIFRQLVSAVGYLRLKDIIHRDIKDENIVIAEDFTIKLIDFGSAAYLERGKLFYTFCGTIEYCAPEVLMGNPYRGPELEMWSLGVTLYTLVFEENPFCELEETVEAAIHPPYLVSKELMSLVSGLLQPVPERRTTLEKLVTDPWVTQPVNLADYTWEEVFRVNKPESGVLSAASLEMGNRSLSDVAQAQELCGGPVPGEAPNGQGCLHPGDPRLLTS

[8] = biological target: Activated CDC42 kinase 1 (Homo sapiens) (UniProt Q07912); conditions: at 1 µM
[9] = biological target: Activated CDC42 kinase 1 (Homo sapiens) (UniProt Q07912); conditions: at 10 µM
[10] = biological target: T1, Activin receptor type-1B (Homo sapiens) (UniProt P36896); conditions: at 1 µM
T1 sequence (whole entry): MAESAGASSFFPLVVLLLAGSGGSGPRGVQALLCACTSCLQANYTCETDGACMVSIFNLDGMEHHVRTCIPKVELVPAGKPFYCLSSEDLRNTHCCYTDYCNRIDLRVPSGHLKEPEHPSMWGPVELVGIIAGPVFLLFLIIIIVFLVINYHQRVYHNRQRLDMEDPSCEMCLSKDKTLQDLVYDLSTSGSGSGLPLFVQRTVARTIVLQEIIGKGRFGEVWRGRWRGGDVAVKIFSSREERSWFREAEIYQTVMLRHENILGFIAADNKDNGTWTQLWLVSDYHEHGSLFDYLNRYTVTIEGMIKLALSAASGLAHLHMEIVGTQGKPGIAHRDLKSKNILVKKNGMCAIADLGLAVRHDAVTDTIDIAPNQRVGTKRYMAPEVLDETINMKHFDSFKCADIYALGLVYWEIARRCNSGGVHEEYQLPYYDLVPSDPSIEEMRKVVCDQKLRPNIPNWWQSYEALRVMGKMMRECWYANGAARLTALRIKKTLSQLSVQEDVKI

[11] = biological target: T2, NUAK family SNF1-like kinase 1 (Homo sapiens) (UniProt O60285); conditions: at 1 µM
T2 sequence (whole entry): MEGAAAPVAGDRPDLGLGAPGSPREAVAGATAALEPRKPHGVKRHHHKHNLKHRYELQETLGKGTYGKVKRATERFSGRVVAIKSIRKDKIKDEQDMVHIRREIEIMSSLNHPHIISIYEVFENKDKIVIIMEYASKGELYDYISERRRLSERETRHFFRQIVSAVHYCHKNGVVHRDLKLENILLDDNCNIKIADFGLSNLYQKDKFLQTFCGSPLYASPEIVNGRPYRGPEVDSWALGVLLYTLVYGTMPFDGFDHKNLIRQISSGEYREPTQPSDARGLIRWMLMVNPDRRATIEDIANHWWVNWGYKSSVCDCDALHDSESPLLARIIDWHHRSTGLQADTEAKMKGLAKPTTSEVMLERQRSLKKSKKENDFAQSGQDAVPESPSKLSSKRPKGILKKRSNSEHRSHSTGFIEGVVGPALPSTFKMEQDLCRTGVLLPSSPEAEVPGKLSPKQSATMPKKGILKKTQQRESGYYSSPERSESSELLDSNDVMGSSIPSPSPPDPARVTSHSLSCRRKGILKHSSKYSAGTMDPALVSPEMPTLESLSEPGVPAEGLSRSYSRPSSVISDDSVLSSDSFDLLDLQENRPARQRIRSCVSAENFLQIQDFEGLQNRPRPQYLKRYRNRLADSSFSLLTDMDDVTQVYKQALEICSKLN

[12] = biological target: T2, NUAK family SNF1-like kinase 1 (Homo sapiens); conditions: at 10 µM
[13] = biological target: ALK tyrosine kinase receptor (Homo sapiens) (UniProt Q9UM73); conditions: at 1 µM
ALK tyrosine kinase receptor (Homo sapiens), sequence (Q9UM73 19-1620 limits assumed): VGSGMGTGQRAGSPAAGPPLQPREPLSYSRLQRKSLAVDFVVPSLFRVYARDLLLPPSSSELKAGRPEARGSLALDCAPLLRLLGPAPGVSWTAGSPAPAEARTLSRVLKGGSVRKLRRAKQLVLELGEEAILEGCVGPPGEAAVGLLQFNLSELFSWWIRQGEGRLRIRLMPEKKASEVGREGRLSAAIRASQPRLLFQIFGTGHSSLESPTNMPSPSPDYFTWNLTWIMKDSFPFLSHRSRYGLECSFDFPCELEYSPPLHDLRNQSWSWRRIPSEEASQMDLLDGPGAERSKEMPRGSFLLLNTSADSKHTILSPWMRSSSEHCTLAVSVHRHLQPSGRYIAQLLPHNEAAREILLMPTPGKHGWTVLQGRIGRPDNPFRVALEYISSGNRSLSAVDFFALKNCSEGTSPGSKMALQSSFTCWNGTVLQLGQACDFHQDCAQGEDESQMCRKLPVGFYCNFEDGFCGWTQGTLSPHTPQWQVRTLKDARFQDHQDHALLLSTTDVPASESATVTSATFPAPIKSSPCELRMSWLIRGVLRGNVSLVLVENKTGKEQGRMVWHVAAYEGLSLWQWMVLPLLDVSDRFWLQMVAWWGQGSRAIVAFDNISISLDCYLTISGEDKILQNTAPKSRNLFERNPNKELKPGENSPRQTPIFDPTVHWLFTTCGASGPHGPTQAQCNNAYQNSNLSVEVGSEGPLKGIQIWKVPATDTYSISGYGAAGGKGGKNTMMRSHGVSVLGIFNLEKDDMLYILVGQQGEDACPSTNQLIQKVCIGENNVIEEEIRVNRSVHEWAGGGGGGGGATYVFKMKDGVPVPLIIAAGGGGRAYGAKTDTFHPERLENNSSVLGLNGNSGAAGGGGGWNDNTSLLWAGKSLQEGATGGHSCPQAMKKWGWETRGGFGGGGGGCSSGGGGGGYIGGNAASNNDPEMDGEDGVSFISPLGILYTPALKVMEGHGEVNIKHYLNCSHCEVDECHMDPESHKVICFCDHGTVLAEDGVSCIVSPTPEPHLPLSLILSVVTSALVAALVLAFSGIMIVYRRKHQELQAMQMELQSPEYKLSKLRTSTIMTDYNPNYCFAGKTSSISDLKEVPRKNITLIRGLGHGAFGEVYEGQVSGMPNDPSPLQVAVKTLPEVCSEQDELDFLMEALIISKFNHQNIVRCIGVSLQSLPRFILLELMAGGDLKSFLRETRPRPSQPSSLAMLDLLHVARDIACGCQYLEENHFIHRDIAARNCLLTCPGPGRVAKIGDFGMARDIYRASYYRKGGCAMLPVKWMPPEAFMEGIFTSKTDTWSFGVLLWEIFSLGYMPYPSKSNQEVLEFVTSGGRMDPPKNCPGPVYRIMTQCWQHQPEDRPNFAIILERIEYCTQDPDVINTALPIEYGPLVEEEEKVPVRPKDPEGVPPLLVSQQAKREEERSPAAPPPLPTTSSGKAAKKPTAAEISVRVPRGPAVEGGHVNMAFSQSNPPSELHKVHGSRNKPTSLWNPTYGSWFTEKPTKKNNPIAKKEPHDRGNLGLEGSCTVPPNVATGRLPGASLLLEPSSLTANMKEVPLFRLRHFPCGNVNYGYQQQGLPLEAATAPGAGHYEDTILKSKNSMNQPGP

[14] = biological target: ALK tyrosine kinase receptor (Homo sapiens) (UniProt Q9UM73); conditions: at 10 µM
[15] = biological target: T1, Activin receptor type-1B (Homo sapiens); conditions: at 10 µM
[16] = biological target: T3, AMP-activated protein kinase (AMPK) alpha-1/beta-1/gamma-1 (Homo sapiens) (UniProt P54619+Q9Y478+Q13131); conditions: at 1 µM
[17] = biological target: T3, AMP-activated protein kinase (AMPK) alpha-1/beta-1/gamma-1 (Homo sapiens); conditions: at 10 µM
[18] = biological target: T4, AMP-activated protein kinase, AMPK (Homo sapiens) (UniProt P54646+O43741+P54619+Q9UGJ0+Q9Y478+Q13131+Q9UGI9); conditions: at 1 µM
[19] = biological target: T4, AMP-activated protein kinase, AMPK (Homo sapiens); conditions: at 10 µM
[20] = biological target: T5, Mitogen-activated protein kinase kinase kinase 5 (Homo sapiens) (UniProt Q99683); conditions: at 1 µM
T5 sequence (whole entry): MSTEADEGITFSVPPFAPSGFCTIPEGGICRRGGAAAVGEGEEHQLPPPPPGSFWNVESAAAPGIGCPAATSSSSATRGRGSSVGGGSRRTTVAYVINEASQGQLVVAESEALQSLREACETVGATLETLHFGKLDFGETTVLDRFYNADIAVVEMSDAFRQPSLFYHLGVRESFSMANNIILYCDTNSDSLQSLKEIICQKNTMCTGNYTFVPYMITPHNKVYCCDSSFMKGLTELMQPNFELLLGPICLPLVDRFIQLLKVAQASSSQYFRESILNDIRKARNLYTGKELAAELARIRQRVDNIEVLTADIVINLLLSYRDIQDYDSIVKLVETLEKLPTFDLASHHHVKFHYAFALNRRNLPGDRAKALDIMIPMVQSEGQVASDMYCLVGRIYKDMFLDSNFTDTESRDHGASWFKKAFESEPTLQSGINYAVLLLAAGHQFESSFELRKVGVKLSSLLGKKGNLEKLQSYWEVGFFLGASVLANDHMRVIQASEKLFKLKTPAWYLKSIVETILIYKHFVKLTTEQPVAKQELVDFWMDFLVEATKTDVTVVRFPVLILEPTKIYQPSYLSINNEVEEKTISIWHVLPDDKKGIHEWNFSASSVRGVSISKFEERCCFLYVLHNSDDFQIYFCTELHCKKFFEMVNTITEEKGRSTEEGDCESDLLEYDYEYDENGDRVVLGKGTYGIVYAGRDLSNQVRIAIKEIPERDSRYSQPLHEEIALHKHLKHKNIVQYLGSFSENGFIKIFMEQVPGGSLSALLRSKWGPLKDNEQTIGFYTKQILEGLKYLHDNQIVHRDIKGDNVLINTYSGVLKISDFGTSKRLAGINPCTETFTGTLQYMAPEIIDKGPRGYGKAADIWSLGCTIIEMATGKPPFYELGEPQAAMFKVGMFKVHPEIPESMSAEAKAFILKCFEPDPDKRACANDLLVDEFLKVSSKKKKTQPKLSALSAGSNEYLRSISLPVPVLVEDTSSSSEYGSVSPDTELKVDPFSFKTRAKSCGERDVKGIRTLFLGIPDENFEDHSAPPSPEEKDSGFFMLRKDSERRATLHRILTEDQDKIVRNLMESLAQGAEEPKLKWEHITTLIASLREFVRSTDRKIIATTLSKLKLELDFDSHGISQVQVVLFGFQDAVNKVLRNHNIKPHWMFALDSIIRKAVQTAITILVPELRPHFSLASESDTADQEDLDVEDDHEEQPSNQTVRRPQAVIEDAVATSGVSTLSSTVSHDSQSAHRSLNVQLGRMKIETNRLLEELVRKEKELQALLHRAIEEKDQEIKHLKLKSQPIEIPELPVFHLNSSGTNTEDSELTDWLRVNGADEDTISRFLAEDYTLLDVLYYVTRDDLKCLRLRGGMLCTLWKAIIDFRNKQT

Serine/threonine-protein kinase PAK 4 (Homo sapiens), sequence (O96013 whole entry, looked up): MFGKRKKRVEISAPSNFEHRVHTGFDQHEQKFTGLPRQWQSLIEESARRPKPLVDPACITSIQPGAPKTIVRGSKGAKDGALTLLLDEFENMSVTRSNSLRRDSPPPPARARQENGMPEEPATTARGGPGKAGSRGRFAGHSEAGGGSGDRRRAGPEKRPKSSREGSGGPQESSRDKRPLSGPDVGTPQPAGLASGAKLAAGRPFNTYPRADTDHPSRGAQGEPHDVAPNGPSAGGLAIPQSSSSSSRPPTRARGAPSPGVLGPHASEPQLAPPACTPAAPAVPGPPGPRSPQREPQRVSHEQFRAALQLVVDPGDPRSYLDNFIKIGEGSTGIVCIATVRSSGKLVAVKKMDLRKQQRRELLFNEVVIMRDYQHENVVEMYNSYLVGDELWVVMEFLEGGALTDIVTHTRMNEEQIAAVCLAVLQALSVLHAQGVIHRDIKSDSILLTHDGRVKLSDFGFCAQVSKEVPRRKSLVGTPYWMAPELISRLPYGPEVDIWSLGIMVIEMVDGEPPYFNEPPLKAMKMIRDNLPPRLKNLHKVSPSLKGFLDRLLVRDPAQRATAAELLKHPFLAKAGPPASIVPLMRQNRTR

SMILES | residual activity [1] [%] | residual activity [2] [%] | residual activity [3] [%] | residual activity [4] [%] | residual activity [5] [%] | residual activity [6] [%] | residual activity [7] [%] | residual activity [8] [%] | residual activity [9] [%] | residual activity [10] [%] | residual activity [11] [%] | residual activity [12] [%] | residual activity [13] [%] | residual activity [14] [%] | residual activity [15] [%] | residual activity [16] [%] | residual activity [17] [%] | residual activity [18] [%] | residual activity [19] [%] | residual activity [20] [%]
NCCNc1ncc(C(N)=O)c(Nc2cccc(C(F)(F)F)c2)n1 | 49 | 9 | 48 | 9 | 63 | 18 | 40 | 70 | 16 | 136 | 45 | 13 | – | – | – | – | – | – | – | –
O=C1C(Cl)=C(N2C(=O)CCC2=O)C(=O)c2ccccc21 | 95 | 96 | 99 | 84 | – | 93 | 122 | 78 | 69 | 101 | 96 | 84 | 65 | 58 | 121 | 95 | 91 | 99 | 101 | 89
COc1ccc2c(c1)c(C1=C(c3c[nH]c4ccccc34)C(=O)NC1=O)cn2CCCN(C)C | – | – | – | – | – | – | 32 | 65 | 21 | – | 37 | 10 | 80 | 64 | 47 | 52 | 11 | 38 | 5 | –
O=C1NC(=O)C(c2cn(CCCO)c3ncccc23)=C1c1cnccn1 | – | – | – | – | 78 | 75 | 89 | 82 | 71 | 83 | 62 | 50 | 84 | 67 | – | 92 | 75 | 94 | 80 | 78
CN([C@@H](Cc1ccc(OS(=O)(=O)c2cccc3cnccc23)cc1)C(=O)N1CCN(c2ccccc2)CC1)S(=O)(=O)c1cccc2cnccc12 | – | – | 115 | 72 | 84 | 50 | 79 | 100 | – | – | – | – | 74 | 57 | 86 | – | – | – | 86 | 115
N#C/C(=C\c1ccc(O)c(O)c1)C(=O)NCc1ccccc1 | – | – | – | 85 | – | – | 55 | 88 | 62 | – | 100 | 100 | – | – | – | 87 | 53 | 124 | 70 | –
N#C/C(=C1/Nc2ccccc2S1)c1ccnc(NCCc2cccnc2)n1 | – | – | 84 | 72 | – | – | – | – | 12 | – | 97 | 82 | 64 | 18 | – | – | 70 | 99 | 67 | 78
COc1ccc(CNC(=O)Nc2ncc([N+](=O)[O-])s2)cc1 | – | – | – | – | – | – | 110 | 77 | 55 | – | – | – | 70 | 64 | 109 | – | – | – | – | –
CSc1nc(-c2ccc(F)cc2)c(-c2ccnc(NC(C)c3ccccc3)c2)[nH]1 (stereo unspecified) | – | 92 | 102 | 83 | 96 | 81 | 64 | 90 | 50 | – | 101 | 60 | 82 | 56 | – | 88 | 59 | 80 | 56 | 101
NC(=O)c1ccc(-c2nc(-c3ccc4c(c3)OCCO4)c(-c3ccccn3)[nH]2)cc1 | 99 | 98 | – | – | – | – | – | 79 | 68 | 31 | – | 91 | 74 | 52 | 0 | 90 | 92 | – | – | 98
COc1ccc(COc2ccc(Cc3cnc(N)nc3N)cc2OC)cc1 | – | – | – | 100 | – | – | – | 79 | 68 | 120 | – | – | 74 | – | 119 | – | – | – | 82 | –
Fc1ccc(-c2nc3n(c2-c2ccncc2)CCS3)cc1 | – | – | – | – | – | – | – | 87 | 79 | 100 | – | 90 | 86 | 94 | 29 | – | – | – | – | 96
NC(=O)c1cccc(-c2cc(Nc3ccc(OC(F)(F)F)cc3)ncn2)c1 | – | – | 92 | 84 | – | – | – | – | 86 | – | – | 90 | – | – | – | 99 | 93 | – | 83 | 90
COc1cc2ncnc(Nc3cccc(Cl)c3)c2cc1OC | – | – | 109 | 84 | 102 | 87 | – | 34 | 6 | 105 | – | 52 | 100 | 107 | 101 | – | 67 | – | 74 | 103
O=C1NC(=O)C(c2cn(CCCn3ccnc3)c3ccccc23)=C1Nc1ccccc1 | – | 75 | – | – | – | – | – | 45 | 11 | 107 | – | 38 | 74 | 65 | 103 | 74 | 32 | 73 | 25 | 82
COc1cc2c(cc1OC)-c1n[nH]c(Nc3cccc(F)c3)c1C2 | – | – | – | – | 98 | 99 | – | – | – | – | – | 68 | 74 | – | – | 80 | 65 | – | 69 | 74
O=C1Nc2ccccc2/C1=C\c1c(Cl)[nH]c2ccccc12 | – | – | – | – | – | 85 | 67 | 84 | 48 | – | – | 46 | 81 | 49 | – | – | – | – | 58 | –
